# Measured values as given in PubChem BioAssay (NCATS).
# Where “and” joins values, the source holds several entries; their conditions need not be identical. Equal values may be shown once.
# Assay: qHTS profiling for inhibitors of Plasmodium falciparum (DD2) proliferation (AID 743323)
# Details: lower = more inhibition; at 28.7 µM (top of the series)
# Description: Plasmodium falciparum is a virulent malarial parasite that kills 1-2 million people worldwide each year. Transmitted by mosquitoes, the sporozoite form of the parasite enters the blood stream to infect hepatocytes, where they become merozoites that infect red blood cells (erythrocytes). Within erythrocytes, merozoites begin a […] cycle of growth and division, after which the parasite is released to infect new red blood cells. Gametocytes, which form within erythrocytes as well, circulate in the bloodstream and are ingested by the mosquito, thereby completing the life cycle. To profile malarial isolates for differential chemical responses and to identify inhibitors of malarial growth, an assay that measures P. falciparum growth and replication within erythrocytes was employed. This assay uses a DNA binding fluorescent dye (SYBR Green) to detect parasite DNA following cell lysis. Because mature erythrocytes lack DNA, only Plasmodium-derived DNA is detected.
# The SYBR Green viability assay was adapted from a method described previously (Plouffe et al., 2008). For screening 3 ul culture medium was dispensed into 1536 well black clear bottom plates (Aurora Biotechnologies) using a Multidrop Combi (Thermo Fisher Scientific Inc.), 23 nL compounds in DMSO were added by a pin tool (Kalypsys), and 5 ul of erythrocytes infected with P. falciparum (0.3% parasitemia, 2.5% hematocrit final concentration) were added. The plates were incubated at 37 C in a humidified incubator in 5% CO2 for 72 h, and 2 ul lysis buffer (20 mM Tris HCl, 10 mM EDTA, 0.16% saponin, […]% triton X, 10X SYBR Green I supplied as 10,000X […] by Invitrogen) was added to each well. The plates were mixed for 25 sec with gentle shaking and incubated overnight at room temperature in the dark. The following morning, fluorescence intensity at 485(14) nm excitation and 535(25) nm emission wavelengths was measured on an EnVision (Perkin Elmer) plate reader. Plate reads were normalized relative to the control inhibitor (0.29 uM artemisinin) and vehicle (DMSO) wells present on each plate and then corrected by an algorithm using vehicle-only control plates at the beginning and end of the compound plate stack.
row,SMILES,"activity, percent of control"
1,CO[C@H]1C=CC=C(C)C(=O)NC2=CC(=O)C(NCCN(C)C)=C(C[C@@H](C)C[C@H](OC)[C@@H](O)[C@@H](C)C=C(C)[C@@H]1OC(N)=O)C2=O,-0.115%
2,CC(C)[C@H](CO)Nc1nc(Nc2ccc(C(=O)O)c(Cl)c2)c2ncn(C(C)C)c2n1,35.2%
3,CCOC(CN1C(=O)[C@](CC(=O)Nc2ccc(C)cc2)(NC(=O)Nc2ccc(C)cc2)c2ccccc21)OCC,23.7%
4,CC(=O)N(C)C1(c2ccccc2)CCN(CCC[C@]2(c3ccc(Cl)c(Cl)c3)CCCN(C(=O)c3ccccc3)C2)CC1,-0.455%
5,c1ccc2c(-c3cnn4cc(-c5ccc(N6CCNCC6)cc5)cnc34)ccnc2c1,-0.291%
6,OC[C@H]1O[C@@H](n2cnc3c2NC=NC[C@@H]3O)C[C@H]1O,106%
7,O=C(O)CCC1CCC(c2cc(F)ccc2F)(S(=O)(=O)c2ccc(Cl)cc2)CC1 (stereo not given),74.5%
8,CN(C)C1CCN(C(=O)c2ccc(NC(=O)Nc3nc(N4CCOCC4)nc(N4CCOCC4)n3)cc2)CC1,2%
9,COc1ccc(C2CC(c3ccccc3)=NN2c2ccc(S(N)(=O)=O)cc2)cc1 (stereo not given),40.1%
10,CN1CCN(CCOc2cc(OC3CCOCC3)c3c(Nc4c(Cl)ccc5c4OCO5)ncnc3c2)CC1,1.7%
11,Clc1ccc(-c2nc3sccn3c2C=NOCc2ccc(Cl)c(Cl)c2)cc1,101%
12,CCc1ccc(OCc2ccccc2C(=O)Nc2ccc3nc(C)cc(N)c3c2)cc1,0.0556%
13,CC(C)(C)C(=O)Oc1ccc2c(c1)nc(NC(=O)c1cccc([N+](=O)[O-])c1)n2CCCO,82%
14,COc1cc2nc(-c3ccc(N4CCN(C)CC4)cc3)nc(NCCN3CCOCC3)c2cc1OC,-0.313%
15,CC(C)C(=O)Nc1ncc(-c2cc(C(F)F)nn2-c2c(Cl)cccc2Cl)s1,-0.314%
16,CC1=C(/C=C/C(C)=C/C=C/C(C)=C/C(=O)Nc2ccc(O)cc2)C(C)(C)CCC1,22.9%
17,O=c1cc(N2CCOCC2)oc2c(-c3cccc4c3sc3ccccc34)cccc12,10.6%
18,O=C(O)c1ccc(-c2cc3cccnc3c(-c3ccc4nonc4c3)n2)cc1,92.9%
19,CC(C)(C)COc1ccc(-n2cc(C(=O)O)cn2)cc1C#N,88.8%
20,COc1cc(N2CCC(N3CCN(C)CC3)CC2)ccc1Nc1ncc(Cl)c(Nc2ccccc2S(=O)(=O)C(C)C)n1,0.218%

row,SMILES,"activity, percent of control"
1,CO[C@H]1C[C@@H]2CC[C@@H](C)[C@@](O)(O2)C(=O)C(=O)N2CCCC[C@@H]2C(=O)O[C@H]([C@H](C)C[C@@H]2CC[C@H](OCCO)[C@H](OC)C2)CC(=O)[C@H](C)C=C(C)[C@@H](O)[C@@H](OC)C(=O)[C@H](C)C[C@H](C)C=CC=CC=C1C,-0.639%
2,COc1cc2ncnc(-n3nc(-c4ccccn4)nc3N)c2cc1OC,96.4%
3,O=c1cc(CN2CCOCC2)occ1OCCCCCSc1ccnc2cc(C(F)(F)F)ccc12,26.8%
4,O=C(Nc1cc(Cl)cc2c1[nH]c1cnccc12)c1cccnc1,7.04%
5,Cc1ccc(F)c(NC(=O)Nc2ccc(-c3cccc4[nH]nc(N)c34)cc2)c1,67.8%
6,O=C1C(Cl)=C(NCCN2CCOCC2)C(=O)c2ncccc21,17.3%
7,CC(C)(C(=O)NCC(F)(F)C(F)(F)F)C(=O)N[C@@H]1C(=O)Nc2ccccc2-c2ccccc21,4.91%
8,CCOc1ccc(Nc2nc(-c3c(C)nc4ccccn34)cs2)cc1,5.76%
9,Cc1nc(N)sc1-c1ccnc(Nc2ccc(N3CCOCC3)cc2)n1,7.68%
10,CC(=O)Nc1ccc([C@H](C)C(=O)Nc2ncc(C(C)C)s2)cc1,101%
11,CC[C@H]1OC(=O)[C@H](C)[C@@H](O[C@H]2C[C@@](C)(OC)[C@@H](O)[C@H](C)O2)[C@H](C)[C@@H](O[C@@H]2O[C@H](C)C[C@H](N(C)C)[C@@H]2O)[C@](C)(O)C[C@@H](C)CN(C)[C@H](C)[C@@H](O)[C@]1(C)O,19.2%
12,COc1cccc2c1CCCC2CCCN1CCN(C2CCCCC2)CC1 (stereo not given),3.08%
13,C[C@@H]1CCN(C(=O)CC#N)C[C@H]1N(C)c1ncnc2[nH]ccc12,90.1%
14,O=C(N[C@@H](c1ccccc1)[C@@H]1CCCCN1)c1cccc(C(F)(F)F)c1Cl,16.6%
15,COc1ncc(-c2ccc3nccc(-c4ccnnc4)c3c2)cc1NS(=O)(=O)c1ccc(F)cc1F,-0.177%
16,CN(C)Cc1ccc(-c2nc3cccc4c3n2CCNC4=O)cc1,90%
17,CO[C@@H](C(=O)N1Cc2[nH]nc(NC(=O)c3ccc(N4CCN(C)CC4)cc3)c2C1)c1ccccc1,24.6%
18,O=C(Nc1ccccc1-c1cn2c(CN3CCNCC3)csc2n1)c1cnc2ccccc2n1,-0.76% and -0.434%
19,COc1cc(Nc2ncc(F)c(Nc3ccc4c(n3)NC(=O)C(C)(C)O4)n2)cc(OC)c1OC,89.1%
20,N#Cc1ccc(NC(=O)Nc2ccccc2Br)c2n[nH]nc12,69.6%
